Laboratory results from PubChem BioAssay.
For some assays here: Results with a measured potency or affinity are listed apart. Active and inactive are the calls of the source.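 How the source made its calls, unless noted: active means primary screen hit whose fluorescence ratio, in both repeats, exceeds the weak agonist control mean by 3 SD; inactive means the rest.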

Assays:
[1] = test system: TRPC4 beta (transient receptor potential cation channel C4), mouse; experiment: TRPC4 cation channel opening, retest – cell-based, Fluo4 calcium, HEK293 TRPC4beta/mu-opioid, duplicates, 10 µM, confirmation (AID 2426;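 active means fluorescence ratio normalized to control raised more than 50% in primary screen plus both repeat runs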); conditions: Fluo4 calcium fluorescence, at 10 µM; hits give high values
[2] = test system: transient receptor potential cation channel C4 beta (TRPC4), mouse; experiment: TRPC4 cation channel opening, second retest – cell-based, second round, Fluo4, HEK293 TRPC4beta/mu-opioid, 1 µM, confirmation (AID 2461;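 active means primary screen active and over 50% activation in each of two duplicate runs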); conditions: Fluo4 calcium fluorescence, at 1 µM; hits give high values
[3] = test system: TRPC4 (transient receptor potential cation channel C4 beta), mouse; experiment: potentiation of DAMGO EC20 TRPC4 response – cell-based, second round, Fluo-4, HEK293 TRPC4beta/mu-opioid, 1 µM, confirmation (AID 2554); conditions: DAMGO EC20, Fluo-4 calcium flux, at 1 µM; hits give high values
[4] = test system: TRPC4 beta (transient receptor potential cation channel C4), mouse; experiment: potentiation of DAMGO EC20 TRPC4 response – cell-based, Fluo-4, HEK293 TRPC4beta/mu-opioid, confirmation (AID 2555;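 active means primary screen hit whose calcium fluorescence ratio, in both repeats, exceeds the weak agonist control mean by 3 SD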); conditions: DAMGO EC20, Fluo-4 calcium flux, at 10 µM; hits give high values
[5] = target: Short transient receptor potential channel 4 (Mus musculus) (UniProt Q9QUQ5); experiment: blockers of DAMGO-evoked TRPC4 calcium flux – cell-based, Fluo4, HEK293 TRPC4beta/mu-opioid, confirmation (AID 2636;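 active means calcium signal cut by more than 3 SD below the full-agonist control yet still positive, in both repeats and the earlier primary screen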); conditions: at 10 µM; hits give high values
Short transient receptor potential channel 4 (Mus musculus), sequence (Q9QUQ5 whole entry, looked up): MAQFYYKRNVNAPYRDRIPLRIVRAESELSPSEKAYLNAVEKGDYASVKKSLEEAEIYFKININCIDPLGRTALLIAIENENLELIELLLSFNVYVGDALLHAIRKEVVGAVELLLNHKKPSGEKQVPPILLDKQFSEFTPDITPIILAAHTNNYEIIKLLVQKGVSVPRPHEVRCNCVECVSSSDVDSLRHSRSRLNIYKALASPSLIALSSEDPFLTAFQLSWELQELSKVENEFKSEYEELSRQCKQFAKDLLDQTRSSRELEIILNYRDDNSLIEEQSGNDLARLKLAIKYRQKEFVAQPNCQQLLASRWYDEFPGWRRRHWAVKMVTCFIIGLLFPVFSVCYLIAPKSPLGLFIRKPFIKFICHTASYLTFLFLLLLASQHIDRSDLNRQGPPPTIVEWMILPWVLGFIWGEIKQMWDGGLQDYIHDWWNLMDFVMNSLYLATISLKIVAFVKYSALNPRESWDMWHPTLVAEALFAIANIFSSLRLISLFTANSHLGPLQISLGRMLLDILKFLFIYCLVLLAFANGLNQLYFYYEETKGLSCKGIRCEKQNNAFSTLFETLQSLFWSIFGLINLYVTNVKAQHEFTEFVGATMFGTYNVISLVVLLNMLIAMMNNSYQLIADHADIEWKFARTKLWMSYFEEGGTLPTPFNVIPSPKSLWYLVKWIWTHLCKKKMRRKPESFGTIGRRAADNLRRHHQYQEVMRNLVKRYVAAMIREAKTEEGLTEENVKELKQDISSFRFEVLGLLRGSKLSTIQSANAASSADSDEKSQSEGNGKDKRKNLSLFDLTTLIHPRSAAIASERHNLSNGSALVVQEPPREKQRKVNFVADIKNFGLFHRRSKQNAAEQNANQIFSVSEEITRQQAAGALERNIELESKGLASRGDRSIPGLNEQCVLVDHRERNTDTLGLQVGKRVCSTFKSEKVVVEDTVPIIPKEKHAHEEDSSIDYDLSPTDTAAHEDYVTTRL

[6] = target: Short transient receptor potential channel 4 (Mus musculus) (UniProt Q9QUQ5); experiment: blockers of DAMGO-evoked TRPC4 calcium flux – cell-based, second round, Fluo4, HEK293 TRPC4beta/mu-opioid, 1 µM, confirmation (AID 2637;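 active means calcium signal ratio cut to more than 3 SD under the fully stimulated control mean yet still positive, in both repeats and the primary screen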); conditions: at 1 µM; hits give high values
[7] = target: Short transient receptor potential channel 4 (Mus musculus) (UniProt Q9QUQ5); experiment: calcium entry via TRPC4 opening agents – cell-based, HEK293 TRPC4/mu-opioid, Fluo-4 calcium, dose response (AID 434937;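 active means primary screen activator hit with a dose response curve and TRPC4 channel activation at any tested dose; inactive means no activation, no dose response, or not a primary hit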)
[8] = target: Short transient receptor potential channel 4 (Mus musculus) (UniProt Q9QUQ5); experiment: potentiation of DAMGO-evoked TRPC4 calcium signal – cell-based, HEK293 TRPC4/mu-opioid, Fluo-4 calcium, EC20 DAMGO, dose response (AID 434941;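 active means earlier screen potentiator hit that boosts the TRPC4 ion channel at some dose, with a dose response; inactive means no potentiation, no dose response, or not a prior hit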;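 further: calcium entry triggered by an EC20 dose of DAMGO at the co-expressed mu-opioid receptor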)
[9] = target: Short transient receptor potential channel 4 (Mus musculus) (UniProt Q9QUQ5); experiment: block of DAMGO-driven TRPC4 calcium entry – cell-based, HEK293 TRPC4/mu-opioid, Fluo-4 calcium, dose response (AID 434942;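 active means primary screen inhibitor hit that blocks the TRPC4 channel at some tested dose, yielding a dose curve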)
[10] = target: Short transient receptor potential channel 6 (Mus musculus) (UniProt Q61143); experiment: TRPC6 blockade by TRPC4 inhibitor hits – cell-based, HEK293, membrane potential dye, duplicate, selectivity assay for TRPC4 inhibitor project, confirmation (AID 434948;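 active means active in primary screen and both duplicates, each dropping signal beyond three positive-control SD with fluorescence still positive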); conditions: HEK293 TRPC6, membrane potential dye fluorescence, at 10 µM, stimulated with maximal-effect acetylcholine; hits give high values
Short transient receptor potential channel 6 (Mus musculus), sequence (Q61143 whole entry, looked up): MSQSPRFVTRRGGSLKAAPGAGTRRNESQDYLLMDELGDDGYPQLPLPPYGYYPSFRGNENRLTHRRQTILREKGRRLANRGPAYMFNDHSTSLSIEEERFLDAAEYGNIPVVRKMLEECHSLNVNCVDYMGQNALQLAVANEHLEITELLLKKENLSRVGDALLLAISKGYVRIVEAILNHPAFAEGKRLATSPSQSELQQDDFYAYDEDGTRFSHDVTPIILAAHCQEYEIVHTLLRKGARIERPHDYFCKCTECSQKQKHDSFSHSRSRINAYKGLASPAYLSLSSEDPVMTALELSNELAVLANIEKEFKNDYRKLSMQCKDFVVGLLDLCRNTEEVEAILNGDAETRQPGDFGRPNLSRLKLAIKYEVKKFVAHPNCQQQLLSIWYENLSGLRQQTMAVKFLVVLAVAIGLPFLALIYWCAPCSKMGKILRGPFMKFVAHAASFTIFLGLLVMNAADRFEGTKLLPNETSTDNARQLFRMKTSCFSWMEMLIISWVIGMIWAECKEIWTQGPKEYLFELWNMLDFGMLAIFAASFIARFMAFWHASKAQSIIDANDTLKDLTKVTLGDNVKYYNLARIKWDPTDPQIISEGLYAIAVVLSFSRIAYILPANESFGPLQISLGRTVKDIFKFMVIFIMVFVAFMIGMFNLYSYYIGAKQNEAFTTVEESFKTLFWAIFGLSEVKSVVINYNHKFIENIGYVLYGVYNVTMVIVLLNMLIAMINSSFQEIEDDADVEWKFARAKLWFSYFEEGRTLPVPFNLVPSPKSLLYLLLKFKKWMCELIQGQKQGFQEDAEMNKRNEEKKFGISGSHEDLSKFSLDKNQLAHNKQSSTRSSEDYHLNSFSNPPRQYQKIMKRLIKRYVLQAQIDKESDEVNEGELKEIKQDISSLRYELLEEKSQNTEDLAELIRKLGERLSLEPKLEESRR

[11] = target: Short transient receptor potential channel 6 (Mus musculus) (UniProt Q61143); experiment: TRPC6 opening by TRPC4 activator hits – cell-based, HEK293, membrane potential dye, duplicate, selectivity assay for TRPC4 activator project, confirmation (AID 434950;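 active means membrane potential signal rise above negative control mean plus 3 SD in both duplicates, also active in the earlier TRPC4 screen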;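 on activation: 0% = buffer only wells and 100% = acetylcholine maximal-effect wells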); conditions: HEK293 TRPC6, membrane potential fluorescence, at 10 µM; activation: hits give high values; outcome: activation
[12] = target: Short transient receptor potential channel 6 (Mus musculus) (UniProt Q61143); experiment: positive modulators of mouse TRPC6 channel – HEK293 cells, membrane potential dye, duplicate, selectivity assay for TRPC4 potentiator project, confirmation (AID 434952;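 active means compound raising the membrane signal above positive-control mean plus 3 SD in both repeats, and a primary screen hit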); conditions: HEK293 TRPC6, membrane potential dye fluorescence, at 10 µM, maximal acetylcholine added after compound; hits give high values
[13] = target: Short transient receptor potential channel 4 (Mus musculus) (UniProt Q9QUQ5); experiment: calcium flux activators in TRPC4/5HT1a cells, counter-screen for TRPC4 activator project, cell-based, second counter screen, HEK293 TRPC4/5HT1a, Fluo-4 (AID 434977;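 active means calcium signal rise above buffer-control mean plus 5 SD in both duplicates, and also a hit in the primary screen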); conditions: Fluo-4 calcium flux, at 10 µM; hits give high values
[14] = serotonin-gated TRPC4 signal block – cell-based, second counter screen, HEK293 TRPC4/5HT1a, Fluo-4, counter-screen for TRPC4 inhibitor project, confirmation (AID 434978;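 active means primary screen active whose calcium signal fell more than 3 SD beyond the full-serotonin control mean in both duplicate plates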;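 on outcome: serotonin given first at submaximal then at maximal dose after compound preincubation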); conditions: Fluo-4 calcium flux, at 10 µM, serotonin added to trigger calcium flux; hits give high values
[15] = test system: TRPC4 (mouse), co-expressed with 5HT1a in HEK293; experiment: enhancement of serotonin-evoked TRPC4 response – cell-based, second counter screen, HEK293 TRPC4/5HT1a, Fluo-4, counter-screen for TRPC4 potentiator project, confirmation (AID 434979;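 active means signal rise over 3 SD above mean of control wells given weak agonist, in both repeats and first screen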); conditions: Fluo-4 calcium flux, at 10 µM, serotonin added at its EC20 dose; hits give high values
[16] = nonspecific calcium rise without TRPC4 – cell-based, HEK293 mu-opioid receptor line, counter-screen for TRPC4 activator project, confirmation (AID 449723;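 active means hit in primary screen, with calcium signal over 5 SD above buffer well mean in both duplicates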;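 further: counter screen cells carry the mu-opioid receptor alone and lack TRPC4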); conditions: HEK293 mu-opioid cells, Fluo-4 calcium fluorescence, at 10 µM; hits give high values
[17] = nonspecific potentiation of DAMGO calcium response – cell-based, HEK293 mu-opioid receptor line, counter-screen for TRPC4 allosteric potentiator project, confirmation (AID 449724;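 active means calcium signal rise more than 3 SD above the low-dose agonist control mean, in both duplicate plates and the primary screen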); conditions: HEK293 mu-opioid receptor cells, Fluo-4 calcium flux, at 10 µM, compound added before EC20 DAMGO stimulus; hits give high values

COc1ccc(C2CC(=O)c3cnc(N4CCN(Cc5ccccc5)CC4)nc3C2)cc1 (stereo not given)
inactive: outcome [1] | outcome [2] | outcome [3] | outcome [4] | outcome [5] | outcome [6] | outcome [7] | outcome [8] | outcome [9] | outcome [10] | outcome [11] | outcome [12] | outcome [13] | outcome [14] | outcome [16] | outcome [17]
active: potentiation [15] 14.7%

Cc1ccc(C(=O)C[n+]2cccc3cc(C)ccc32)cc1
inactive: outcome [1] | outcome [2] | outcome [3] | outcome [4] | outcome [5] | outcome [6] | outcome [7] | outcome [8] | outcome [9] | outcome [10] | outcome [11] | outcome [12] | outcome [13] | outcome [14] | outcome [15] | outcome [16] | outcome [17]

COC(=O)c1ccc(NC(=O)CCN2CCN(Cc3ccccc3)CC2)cc1
inactive: outcome [1] | outcome [2] | outcome [4] | outcome [5] | outcome [6] | outcome [7] | outcome [8] | outcome [9] | outcome [10] | outcome [11] | outcome [12] | outcome [13] | outcome [14] | outcome [16] | outcome [17]
active: potentiation [3] 25% | potentiation [15] 12.9%

O=C(COc1ccccc1-c1ccccc1)NCc1ccco1
inactive: outcome [1] | outcome [2] | outcome [3] | outcome [4] | outcome [5] | outcome [6] | outcome [7] | outcome [8] | outcome [9] | outcome [10] | outcome [11] | outcome [12] | outcome [13] | outcome [14] | outcome [15] | outcome [16] | outcome [17]

COC(=O)CC(NC(=S)NC(=O)c1ccccc1)c1ccc(Br)cc1 (stereo not given)
active: potentiation [4] 35% | potentiation [15] 12.5%
inactive: outcome [1] | outcome [2] | outcome [3] | outcome [5] | outcome [6] | outcome [7] | outcome [8] | outcome [9] | outcome [10] | outcome [11] | outcome [12] | outcome [13] | outcome [14] | outcome [16] | outcome [17]

O=C(/C=C/c1ccc(Cl)cc1)N(Cc1ccccc1)C1CCS(=O)(=O)C1 (stereo not given)
inactive: outcome [1] | outcome [2] | outcome [3] | outcome [4] | outcome [5] | outcome [6] | outcome [7] | outcome [8] | outcome [9] | outcome [10] | outcome [11] | outcome [12] | outcome [13] | outcome [14] | outcome [16] | outcome [17]
active: potentiation [15] 15.5%

COc1ccc(CN(C2CCCCC2C)S(=O)(=O)c2ccc(S(=O)(=O)N(C)C)cc2)cc1OC (stereo not given)
inactive: outcome [1] | outcome [2] | outcome [3] | outcome [5] | outcome [6] | outcome [7] | outcome [8] | outcome [9] | outcome [10] | outcome [11] | outcome [12] | outcome [13] | outcome [14] | outcome [16] | outcome [17]
active: potentiation [4] 12% | potentiation [15] 5.84%

COc1cc(/C=C/C(=O)OCC(=O)Nc2c(C)n(C)n(-c3ccccc3)c2=O)ccc1OCC#N
active: activation [11] 39.5%
inactive: outcome [1] | outcome [2] | outcome [3] | outcome [4] | outcome [5] | outcome [6] | outcome [7] | outcome [8] | outcome [9] | outcome [10] | outcome [12] | outcome [13] | outcome [14] | outcome [15] | outcome [16] | outcome [17]

CCCCc1nc(N2CCOCC2)c(C#N)c2c1CCCC2
inactive: outcome [1] | outcome [2] | outcome [3] | outcome [4] | outcome [5] | outcome [6] | outcome [7] | outcome [8] | outcome [9] | outcome [10] | outcome [11] | outcome [12] | outcome [13] | outcome [15] | outcome [16] | outcome [17]
active: inhibition [14] 36.5%

CCOC(=O)c1sc2c(c1C)c(=O)n(CCO)c(=O)n2Cc1ccccc1
inactive: outcome [1] | outcome [2] | outcome [3] | outcome [4] | outcome [5] | outcome [6] | outcome [7] | outcome [8] | outcome [9] | outcome [10] | outcome [11] | outcome [12] | outcome [13] | outcome [14] | outcome [15] | outcome [16] | outcome [17]
